Of roughly 8,800 targets only a part is listed; those with a hit were picked by preference. About 0.5% of all pairs of compound and target were hits. Values without a mark were called inactive.
What was measured:
Assay in all cases: log2 fold change, soluble protein after heating vs DMSO (PISA); higher = thermal stabilisation; K562 lysate, 10 uM; active = over 0.2 and 3.5 SD of the protein, either way, in both replicates (recomputed)
alvocidib = compound: CN1CC[C@H](c2c(O)cc(O)c3c(=O)cc(-c4ccccc4Cl)oc23)[C@H](O)C1 [alvocidib]
Method in brief: (§1)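 Log-two fold change in thermal stability relative to solvent controls is reported from duplicates. For each sample, crude K562 extract from dounce-homogenised pellets in PBS pH 7.4 with 1 mM MgCl2, at 1 mg/mL protein, was treated with 10 μM compound for 30 min. Aliquots heated for 3 min across 48°C-58°C were pooled, brought to 0.5% NP-40 at 4°C and cleared at 21,000xg for 90 min. The supernatant was quantified by TMTpro 16plex LC-MS/MS with channel sums equalised.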

Tubastatin A = compound: CN1CCc2c(c3ccccc3n2Cc2ccc(C(=O)NO)cc2)C1 [Tubastatin A]
Method in brief: as §1

[1] = compound: CNC(=O)C1=CC=CC=C1NC2=NC(=NC=C2Cl)NC3=C(C=C(C=C3)N4CCOCC4)OC
Method in brief: as §1

defactinib = compound: CNC(=O)c1ccc(Nc2ncc(C(F)(F)F)c(NCc3nccnc3N(C)S(C)(=O)=O)n2)cc1 [defactinib]
Method in brief: as §1

[2] = compound: CNc1nc(-c2ccc3c(N)n[nH]c3c2)cc(N2C[C@@H](C(=O)NC3CCCCC3)CC[C@H]2C)n1
Method in brief: as §1

encorafenib = compound: COC(=O)N[C@@H](C)CNc1nccc(-c2cn(C(C)C)nc2-c2cc(Cl)cc(NS(C)(=O)=O)c2F)n1 [encorafenib]
Method in brief: as §1

[3] = compound: COC(=O)[C@H](CCSC)NC(=O)C1=C(C=C(C=C1)NC[C@H](CS)N)C2=CC=CC=C2
Method in brief: as §1

alisertib = compound: COc1cc(Nc2ncc3c(n2)-c2ccc(Cl)cc2C(c2c(F)cccc2OC)=NC3)ccc1C(=O)O [alisertib]
Method in brief: as §1

[4] = compound: COc1cc2nc(-c3cc(F)ccc3O)nc(N[C@@H]3CNC[C@H]3C(C)(C)O)c2cc1OC
Method in brief: as §1

gefitinib = compound: COc1cc2ncnc(Nc3ccc(F)c(Cl)c3)c2cc1OCCCN1CCOCC1 [gefitinib]
Method in brief: as §1

lapatinib = compound: CS(=O)(=O)CCNCc1ccc(-c2ccc3ncnc(Nc4ccc(OCc5cccc(F)c5)c(Cl)c4)c3c2)o1 [lapatinib]
Method in brief: as §1

pictilisib = compound: CS(=O)(=O)N1CCN(Cc2cc3nc(-c4cccc5[nH]ncc45)nc(N4CCOCC4)c3s2)CC1 [pictilisib]
Method in brief: as §1

crizotinib = compound: C[C@@H](Oc1cc(-c2cnn(C3CCNCC3)c2)cnc1N)c1c(Cl)ccc(F)c1Cl [crizotinib]
Method in brief: as §1

[5] = compound: C[C@H](C1=CC=C(C=C1)C(=O)NC2=C3C=CNC3=NC=C2)N
Method in brief: as §1

duvelisib = compound: C[C@H](Nc1ncnc2nc[nH]c12)c1cc2cccc(Cl)c2c(=O)n1-c1ccccc1 [duvelisib]
Method in brief: as §1

gandotinib = compound: Cc1cc(Nc2cc(CN3CCOCC3)c3nc(C)c(Cc4ccc(Cl)cc4F)n3n2)n[nH]1 [gandotinib]
Method in brief: as §1

tozasertib = compound: Cc1cc(Nc2cc(N3CCN(C)CC3)nc(Sc3ccc(NC(=O)C4CC4)cc3)n2)n[nH]1 [tozasertib]
Method in brief: as §1

doramapimod = compound: Cc1ccc(-n2nc(C(C)(C)C)cc2NC(=O)Nc2ccc(OCCN3CCOCC3)c3ccccc23)cc1 [doramapimod]
Method in brief: as §1

bafetinib = compound: Cc1ccc(NC(=O)c2ccc(CN3CC[C@H](N(C)C)C3)c(C(F)(F)F)c2)cc1Nc1nccc(-c2cncnc2)n1 [bafetinib]
Method in brief: as §1

[6] = compound: Cc1cccc(CC(=O)N2CCc3c2ccc(-c2cn(C)c4ncnc(N)c24)c3F)n1
Method in brief: as §1

Chain of UniProt Q13153 (Q13153 whole entry, looked up): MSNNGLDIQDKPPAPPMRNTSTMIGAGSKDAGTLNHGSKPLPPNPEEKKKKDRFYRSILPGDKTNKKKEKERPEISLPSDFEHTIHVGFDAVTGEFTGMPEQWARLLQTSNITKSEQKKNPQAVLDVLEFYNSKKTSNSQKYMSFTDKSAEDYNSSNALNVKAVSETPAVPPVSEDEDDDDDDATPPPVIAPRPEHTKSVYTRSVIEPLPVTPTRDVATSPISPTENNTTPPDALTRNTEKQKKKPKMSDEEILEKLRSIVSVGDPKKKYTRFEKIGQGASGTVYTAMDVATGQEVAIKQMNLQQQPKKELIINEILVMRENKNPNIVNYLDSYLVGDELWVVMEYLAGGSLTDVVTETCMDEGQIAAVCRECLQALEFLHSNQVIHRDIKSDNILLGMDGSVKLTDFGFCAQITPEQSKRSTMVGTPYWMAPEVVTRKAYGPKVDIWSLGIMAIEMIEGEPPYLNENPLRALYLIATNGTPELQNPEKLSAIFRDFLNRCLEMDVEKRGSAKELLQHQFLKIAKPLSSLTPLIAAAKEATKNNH
Chain of UniProt Q96NT1 (Q96NT1 whole entry, looked up): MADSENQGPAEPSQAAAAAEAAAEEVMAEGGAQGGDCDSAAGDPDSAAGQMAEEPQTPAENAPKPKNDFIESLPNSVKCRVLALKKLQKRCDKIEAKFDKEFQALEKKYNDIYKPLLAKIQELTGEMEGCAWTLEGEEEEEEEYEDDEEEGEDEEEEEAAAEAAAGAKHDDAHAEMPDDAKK
Chain of UniProt O00221 (O00221 whole entry, looked up): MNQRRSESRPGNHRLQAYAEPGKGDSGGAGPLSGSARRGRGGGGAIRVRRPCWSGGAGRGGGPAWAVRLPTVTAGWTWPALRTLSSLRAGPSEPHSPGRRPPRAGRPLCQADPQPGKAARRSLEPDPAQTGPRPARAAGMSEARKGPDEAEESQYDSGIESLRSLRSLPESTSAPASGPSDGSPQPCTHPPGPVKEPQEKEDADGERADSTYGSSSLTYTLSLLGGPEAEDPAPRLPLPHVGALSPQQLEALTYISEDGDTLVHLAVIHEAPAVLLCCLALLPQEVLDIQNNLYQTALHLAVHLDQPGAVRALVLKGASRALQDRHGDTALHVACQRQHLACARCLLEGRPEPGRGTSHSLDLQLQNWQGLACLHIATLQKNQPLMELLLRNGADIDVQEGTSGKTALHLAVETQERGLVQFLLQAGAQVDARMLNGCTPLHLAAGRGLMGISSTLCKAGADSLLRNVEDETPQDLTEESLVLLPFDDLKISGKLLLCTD
Chain of UniProt P15559 (P15559 whole entry, looked up): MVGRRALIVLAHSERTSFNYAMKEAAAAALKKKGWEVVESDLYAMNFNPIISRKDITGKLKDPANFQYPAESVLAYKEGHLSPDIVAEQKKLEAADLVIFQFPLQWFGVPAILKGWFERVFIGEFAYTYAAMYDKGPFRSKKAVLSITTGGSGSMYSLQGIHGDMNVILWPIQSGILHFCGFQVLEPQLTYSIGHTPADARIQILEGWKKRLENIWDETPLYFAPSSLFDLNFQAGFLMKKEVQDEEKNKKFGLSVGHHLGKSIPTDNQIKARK
Chain of UniProt O76041 (O76041 whole entry, looked up): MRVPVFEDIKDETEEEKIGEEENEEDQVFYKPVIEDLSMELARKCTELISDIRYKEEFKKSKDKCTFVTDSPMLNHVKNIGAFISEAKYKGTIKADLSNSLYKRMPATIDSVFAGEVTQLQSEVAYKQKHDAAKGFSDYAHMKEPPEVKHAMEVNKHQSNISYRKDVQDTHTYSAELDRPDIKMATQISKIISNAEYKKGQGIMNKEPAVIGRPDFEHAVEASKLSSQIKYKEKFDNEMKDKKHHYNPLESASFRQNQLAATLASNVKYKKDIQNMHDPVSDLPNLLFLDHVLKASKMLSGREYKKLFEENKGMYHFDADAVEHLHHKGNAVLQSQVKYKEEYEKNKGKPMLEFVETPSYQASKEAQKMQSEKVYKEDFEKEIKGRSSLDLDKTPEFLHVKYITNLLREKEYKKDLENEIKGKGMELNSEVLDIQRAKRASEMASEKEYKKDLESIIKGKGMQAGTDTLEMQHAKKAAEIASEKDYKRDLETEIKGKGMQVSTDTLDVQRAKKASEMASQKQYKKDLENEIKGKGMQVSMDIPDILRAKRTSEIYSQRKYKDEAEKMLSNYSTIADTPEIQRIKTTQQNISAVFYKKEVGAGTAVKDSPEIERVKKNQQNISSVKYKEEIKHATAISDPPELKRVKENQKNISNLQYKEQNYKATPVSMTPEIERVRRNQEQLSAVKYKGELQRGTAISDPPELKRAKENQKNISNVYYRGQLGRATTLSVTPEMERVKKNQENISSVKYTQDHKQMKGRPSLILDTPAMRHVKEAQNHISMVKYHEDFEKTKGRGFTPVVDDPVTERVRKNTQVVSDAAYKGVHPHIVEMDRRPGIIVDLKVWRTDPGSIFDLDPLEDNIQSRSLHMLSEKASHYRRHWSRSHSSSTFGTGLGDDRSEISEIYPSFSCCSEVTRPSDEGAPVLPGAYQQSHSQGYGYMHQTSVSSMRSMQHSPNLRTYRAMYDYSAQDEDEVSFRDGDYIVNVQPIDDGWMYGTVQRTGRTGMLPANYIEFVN
Chain of UniProt Q969R2 (Q969R2 whole entry, looked up): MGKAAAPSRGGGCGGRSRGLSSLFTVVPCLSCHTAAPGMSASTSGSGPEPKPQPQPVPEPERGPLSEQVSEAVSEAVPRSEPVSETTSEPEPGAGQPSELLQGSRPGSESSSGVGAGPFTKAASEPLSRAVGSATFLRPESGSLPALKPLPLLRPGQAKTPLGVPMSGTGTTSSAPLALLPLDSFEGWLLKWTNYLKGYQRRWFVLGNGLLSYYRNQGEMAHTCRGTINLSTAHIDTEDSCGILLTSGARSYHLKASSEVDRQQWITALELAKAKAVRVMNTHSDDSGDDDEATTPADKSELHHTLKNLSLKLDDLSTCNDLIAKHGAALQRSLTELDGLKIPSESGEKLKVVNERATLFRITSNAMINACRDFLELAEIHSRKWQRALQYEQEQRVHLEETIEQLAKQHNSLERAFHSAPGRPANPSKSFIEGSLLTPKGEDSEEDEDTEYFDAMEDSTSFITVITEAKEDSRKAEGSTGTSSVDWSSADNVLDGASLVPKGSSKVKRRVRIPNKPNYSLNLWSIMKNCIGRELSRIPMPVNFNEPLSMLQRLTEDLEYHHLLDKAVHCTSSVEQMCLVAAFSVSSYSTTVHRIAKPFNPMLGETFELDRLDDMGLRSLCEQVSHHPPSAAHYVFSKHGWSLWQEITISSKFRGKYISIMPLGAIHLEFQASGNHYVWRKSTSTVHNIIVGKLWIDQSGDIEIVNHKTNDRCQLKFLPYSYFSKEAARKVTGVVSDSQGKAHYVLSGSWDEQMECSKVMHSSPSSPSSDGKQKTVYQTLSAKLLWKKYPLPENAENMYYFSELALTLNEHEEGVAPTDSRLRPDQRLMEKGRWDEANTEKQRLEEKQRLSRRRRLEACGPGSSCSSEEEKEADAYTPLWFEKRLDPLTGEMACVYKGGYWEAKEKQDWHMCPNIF
Chain of UniProt Q9H857 (Q9H857 whole entry, looked up): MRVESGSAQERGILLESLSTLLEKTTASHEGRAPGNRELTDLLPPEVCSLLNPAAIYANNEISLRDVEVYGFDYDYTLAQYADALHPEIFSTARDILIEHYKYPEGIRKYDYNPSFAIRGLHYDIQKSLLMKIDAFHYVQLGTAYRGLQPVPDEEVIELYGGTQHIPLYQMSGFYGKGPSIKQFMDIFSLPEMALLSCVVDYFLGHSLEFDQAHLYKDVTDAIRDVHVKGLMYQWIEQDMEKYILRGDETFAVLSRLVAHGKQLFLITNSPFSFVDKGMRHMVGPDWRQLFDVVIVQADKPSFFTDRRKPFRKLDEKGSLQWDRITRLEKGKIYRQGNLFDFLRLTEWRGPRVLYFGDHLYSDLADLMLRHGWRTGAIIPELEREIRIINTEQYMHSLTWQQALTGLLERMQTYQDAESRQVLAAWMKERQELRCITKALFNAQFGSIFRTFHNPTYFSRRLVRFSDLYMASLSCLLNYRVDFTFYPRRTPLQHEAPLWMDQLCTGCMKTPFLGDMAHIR
Chain of UniProt Q9H4L5 (Q9H4L5 whole entry, looked up): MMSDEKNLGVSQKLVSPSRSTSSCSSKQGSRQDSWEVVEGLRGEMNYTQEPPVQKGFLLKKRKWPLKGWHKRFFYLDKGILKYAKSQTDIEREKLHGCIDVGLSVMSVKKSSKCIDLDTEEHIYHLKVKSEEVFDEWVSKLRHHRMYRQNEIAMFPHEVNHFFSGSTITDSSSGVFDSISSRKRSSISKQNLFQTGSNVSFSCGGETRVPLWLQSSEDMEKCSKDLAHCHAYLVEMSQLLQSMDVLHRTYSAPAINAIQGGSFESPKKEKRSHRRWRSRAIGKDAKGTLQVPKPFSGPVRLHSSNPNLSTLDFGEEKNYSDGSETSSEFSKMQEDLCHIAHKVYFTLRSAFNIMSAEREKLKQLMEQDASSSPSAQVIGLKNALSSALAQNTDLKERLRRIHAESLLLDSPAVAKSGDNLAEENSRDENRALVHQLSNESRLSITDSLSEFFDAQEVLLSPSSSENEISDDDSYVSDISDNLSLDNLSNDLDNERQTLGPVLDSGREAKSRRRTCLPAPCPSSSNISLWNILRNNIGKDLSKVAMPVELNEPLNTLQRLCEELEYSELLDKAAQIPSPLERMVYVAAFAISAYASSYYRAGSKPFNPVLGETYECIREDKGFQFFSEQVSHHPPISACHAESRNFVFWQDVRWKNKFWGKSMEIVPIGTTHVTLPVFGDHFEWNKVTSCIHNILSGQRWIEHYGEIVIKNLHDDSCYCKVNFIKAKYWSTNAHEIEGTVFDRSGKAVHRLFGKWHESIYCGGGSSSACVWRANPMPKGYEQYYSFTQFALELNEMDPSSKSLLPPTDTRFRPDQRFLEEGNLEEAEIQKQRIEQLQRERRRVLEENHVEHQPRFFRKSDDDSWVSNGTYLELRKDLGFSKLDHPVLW
Chain of UniProt Q99417 (Q99417 whole entry, looked up): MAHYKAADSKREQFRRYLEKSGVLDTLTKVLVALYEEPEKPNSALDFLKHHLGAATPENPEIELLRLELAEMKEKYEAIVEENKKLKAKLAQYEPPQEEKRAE

| Target | log2 fold change (alvocidib) | log2 fold change (Tubastatin A) | log2 fold change [1] | log2 fold change (defactinib) | log2 fold change [2] | log2 fold change (encorafenib) | log2 fold change [3] | log2 fold change (alisertib) | log2 fold change [4] | log2 fold change (gefitinib) | log2 fold change (lapatinib) | log2 fold change (pictilisib) | log2 fold change (crizotinib) | log2 fold change [5] | log2 fold change (duvelisib) | log2 fold change (gandotinib) | log2 fold change (tozasertib) | log2 fold change (doramapimod) | log2 fold change (bafetinib) | log2 fold change [6] |
| --- | --- | --- | --- | --- | --- | --- | --- | --- | --- | --- | --- | --- | --- | --- | --- | --- | --- | --- | --- | --- |
| NTPCR (UniProt Q9BSD7) | 0.007 | -0.163 | 0.055 | 0.009 | 0.027 | 0.005 | -0.007 | 0.007 | 0.058 | -0.057 | -0.003 | -0.028 | -0.071 | 0.031 | -0.003 | -0.094 | -0.028 | 0.011 | -0.044 | -0.052 |
| OSBPL6 isoform 5 (UniProt Q9BZF3) | -0.056 | -0.05 | -0.043 | -0.063 | -0.047 | -0.005 | 0.015 | -0.068 | -0.004 | 0.164 | 0.077 | 0.008 | 0.367 (active) | -0.003 | -0.003 | 0.033 | 0.036 | 0.005 | 0.32 | 0.004 |
| MYCBP (UniProt Q99417) | -0.244 | 0.045 | -0.02 | 0.022 | -0.031 | 0.005 | -0.069 | 0.022 | -0.001 | -0.029 | 0.01 | -0.052 | 0.003 | -0.498 (active) | 0.02 | 0.105 | 0.028 | 0.008 | -0.018 | 0.182 |
| PAK1 (UniProt Q13153) | -0.023 | 0.026 | 0.011 | -0.006 | 0.044 | -0.012 | 0.023 | 0.016 | 0.02 | -0.06 | -0.037 | -0.034 | 0.019 | -0.117 | 0.044 | -0.011 | -0.02 | -0.035 | 0.002 | -0.005 |
| NEBL (UniProt O76041) | 0.149 | 0.022 | -0.048 | 0.024 | 0.043 | -0.083 | 0.015 | -0.134 | -0.005 | 0 | 0.054 | -0.046 | 0.09 | 0.106 | 0.023 | -0.204 | 0.01 | -0.006 | -0.037 | -0.076 |
| OSBP2 (UniProt Q969R2) | -0.211 | 0.047 | -0.102 | 0.011 | -0.032 | 0.04 | -0.1 | 0.052 | -0.033 | 0.011 | 0.003 | 0.024 | -0.074 | -0.666 (active) | 0.116 | 0.194 | -0.028 | 0.018 | -0.037 | 0.23 |
| NCAPD2 (UniProt Q15021) | 0.007 | -0.119 | 0.013 | 0.002 | -0.018 | 0.013 | 0.076 | 0.004 | -0.005 | -0.016 | -0.033 | 0.001 | -0.049 | -0.003 | 0.014 | -0.115 | -0.006 | 0.011 | -0.036 | 0.029 |
| NT5DC2 isoform 2 (UniProt Q9H857) | -0.037 | 0.02 | 0.026 | 0.007 | 0.032 | -0.037 | -0.035 | 0.013 | -0.001 | -0.055 | -0.036 | -0.019 | 0.004 | -0.018 | -0.01 | 0.021 | -0.019 | -0.029 | -0.027 | -0.027 |
| NQO1 (UniProt P15559) | 0.007 | -0.079 | 0.068 | 0.003 | -0.111 | 0.043 | 0.159 | -0.001 | -0.042 | 0.009 | -0.055 | -0.048 | -0.04 | -0.074 | 0.012 | 0.009 | 0.022 | -0.333 (active) | -0.023 | 0.262 (active) |
| NCOR1 (UniProt O75376) | -0.028 | -0.027 | 0.018 | 0.06 | 0.021 | 0.015 | -0.007 | 0.01 | 0.018 | -0.019 | 0.046 | -0.028 | 0.018 | 0.031 | -0.022 | -0.03 | -0.009 | -0.034 | -0.028 | 0.006 |
| NAP1L5 (UniProt Q96NT1) | 0.161 | -0.039 | 0.008 | -0.032 | -0.082 | 0.01 | -0.047 | 0.021 | -0.039 | 0.02 | 0.079 | 0.017 | 0.094 | 0.616 (active) | 0.099 | -0.299 | -0.016 | -0.171 | 0.076 | -0.174 |
| MRPL53 (UniProt Q96EL3) | 0.005 | -0.048 | -0.02 | 0.051 | -0.048 | -0.036 | -0.226 (active) | 0.049 | 0 | -0.048 | 0.022 | -0.004 | 0.031 | 0.079 | 0 | -0.04 | 0.016 | 0.009 | 0.005 | 0.012 |
| NFKBIE (UniProt O00221) | -0.068 | 0.029 | 0.055 | 0.054 | 0.013 | 0.038 | -0.14 | 0.047 | -0.03 | 0.014 | 0.03 | 0.002 | -0.027 | 0.066 | 0.03 | -0.02 | 0.07 | 0.031 | 0.012 | 0.096 |
| NCAPH2 (UniProt Q6IBW4) | 0.038 | -0.193 | 0 | 0.005 | -0.084 | 0.064 | -0.039 | -0.027 | 0.01 | -0.048 | -0.075 | -0.023 | -0.04 | -0.01 | -0.03 | -0.052 | 0.058 | -0.051 | -0.036 | 0.185 |
| OSBPL3 isoform 2 (UniProt Q9H4L5) | -0.013 | -0.161 | 0.056 | -0.11 | -0.033 | 0.03 | 0.052 | -0.043 | -0.002 | 0.206 | 0.073 | -0.039 | 0.014 | -0.045 | 0.03 | -0.052 | -0.005 | 0.107 | 0.269 | 0.035 |
| NFATC1 (UniProt O95644) | -0.024 | -0.138 | 0.124 | -0.012 | -0.031 | -0.071 | 0.048 | -0.025 | 0.001 | 0.027 | -0.003 | -0.088 | -0.111 | -0.136 | 0.007 | 0.132 | -0.002 | 0.017 | -0.043 | 0.179 |

Reference: the supplement of paper PMC10849652
